The source of these data is PubChem BioAssay (Tox21).

SMILES strings stand for the structures. Where “and” joins values, the source holds several entries; their conditions need not be identical. Equal values may be shown once. Results filed as inconclusive are left out. A call without a number means that no potency is given here. Some compounds were tested as several samples or in several runs, with calls that do not always agree. Calls of active or inactive are those of the source. Calls follow the shape of the dose curve; as a rule, active = well fitted inhibition curve with a large enough effect in the repeat runs; inconclusive = weak or mixed curves, or effect the other way; inactive = no such curve, though single readings can be large or run the other way.
Potency is read from the fitted curve at half-maximal effect.

The assay can be described thus: qHTS assay to identify small molecule antagonists of the retinoic acid receptor (RAR) signaling pathway (AID 1159552; also: nearly all actives have a fitted effect of over 50% in size). The settings on record: C3RL4 RARE luciferase reporter, retinol-stimulated, 6 h; series mostly up to 92.4 µM; activity, negative = inhibition: at the top concentration. From the text: National Center for Advancing Translational Sciences [NCATS]
NIH Chemical Genomics Center [NCGC]
U.S. Environmental Protection Agency [EPA]
National Institutes of Environmental Health Sciences [NIEHS]
National Toxicology Program [NTP]
U.S. Food and Drug Administration [FDA]
All-trans Retinoic acid (atRA) is the potent natural metabolite of retinol and plays an important role in normal embryonic development and maintenance of cellular phenotype in adult animals. atRA is the activating ligand for the retinoic acid receptors (RARs) which form heterodimers with retinoid X receptors (RXRs) on the retinoic acid response element (RARE). Through activation of the RAR/RXRs nuclear receptors, atRA regulates the transcription of a large number of protein-coding genes and regulatory RNAs. Intracellular levels of atRA are controlled by the retinol signaling pathway (RSP) that regulates the biosynthesis and catabolism of atRA to maintain physiological levels. Chemicals that interfere with the RSP can cause abnormal intracellular levels of atRA and therefore are potential developmental toxicants. To assess compounds for the potential adverse effect on embryonic development through interfering with retinol signaling, a cell-based RARE luciferase reporter gene assay was used. C3RL4 cell line (OARSA/CFSAN/FDA, Laurel, MD) was used to screen Tox21 10K compound library for identifying inhibitors of the RSP.
Tox21 Assay Protocol Summary:
C3RL4 cells were seeded at 1,000/well in 4 uL of assay medium into white solid 1,536-well tissue culture plates (Greiner Bio-One North America Inc. Monroe, NC) using a Multidrop Combi (Thermo Scientific, Waltham, MA) dispenser. After incubation at 37 C and 5% CO2 for an overnight, 23 nL of compounds dissolved in DMSO, positive control or DMSO only were transferred by a Pintool station (Kalypsys, San Diego, CA). One ul of 1 uM (final concentration) of Retinol was added right after the compound addition by using a Flying Reagent Dispenser (FRD) (Aurora Discovery, San Diego, CA). After 6 hr incubation at 37 C and 5% CO2, 5 uL of Amplite Luciferase reagent (AAT Bioquest Inc. Sunnyvale, CA) was added to each assay plate using an FRD. Luminescence was quantified on a ViewLux plate reader (PerkinElmer, Waltham, MA) after 30 min incubation at room temperature.
In general terms: In qHTS, concentration-response curves come from the screen itself.
For the compound `O=P(OC(CCl)CCl)(OC(CCl)CCl)OC(CCl)CCl`, the Potency entry was “inactive and 27.3 µM (active)”.

On to `CSCCC=O`, for which the Potency result is “inactive”.

Regarding `OC[C@H]1O[C@@](CO)(O[C@H]2O[C@H](CO)[C@@H](O)[C@H](O)[C@H]2O)[C@@H](O)[C@@H]1O`, the Potency result was “inactive”.

Take `O=c1[nH]c(=O)n([C@H]2CCCO2)cc1F`: the Potency result was “inactive”.

As to `O=C(OCCOCCOC(=O)c1ccccc1)c1ccccc1`, the Potency result was “inactive”.

`CCCCCOC(C)=O`: the “activity, negative = inhibition” value is 5.13% (inactive).

In the case of `C/C=C1/CC2C=CC1C2` (stereo not given), the Potency result is “inactive”.

Take `O=C(O)c1cc(C(=O)O)cc(S(=O)(=O)O)c1`: the Potency result is “inactive”.

As for `COc1ccc(NC(C)=O)cc1N`, the Potency result was “inactive”.

As for `O=S1(=O)CC=CC1`, the Potency entry was “inactive”.

In the case of `CCCCCCCCCCCCc1ccccc1`, the Potency result is “inactive”.

As to `O=C(CC(C(=O)OC1CCCCC1)S(=O)(=O)O)OC1CCCCC1` (stereo not given), the Potency result is “inactive”.

As to `O=C(Oc1ccccc1)c1ccccc1`, the Potency entry was “inactive”.

As for `CCOC(=O)NNc1nncc2ccccc12`, the Potency result is “inactive”.

With `Cc1ccc(S(N)(=O)=O)cc1`, the Potency result is “inactive”.

In the case of `Cc1ccc2oc(=O)ccc2c1`, the Potency entry is “inactive”.

For `c1ccc2c(c1)ccc1ccccc12`, the Potency entry is “inactive”.

Take `c1c[nH]cn1`: the Potency result is “inactive”.

Take `CC(=O)CC(=O)Nc1ccccc1`: the Potency entry was “inactive”.

`CN(C)CCC(c1ccccc1)c1ccccn1` (stereo not given): the “activity, negative = inhibition” value was -2.41% (inactive).

`CCCCCCOCCO`: the Potency entry is “inactive”.

`O=C(O)c1ccc2c(c1)C(=O)OC2=O`: the “activity, negative = inhibition” value is -5.93% (inactive).

Turning to `C[C@H]1C[C@@H]2[C@H]([C@@H](O)C[C@@]3(C)[C@H]2CC[C@]3(O)C(=O)CO)[C@@]2(C)C=CC(=O)C=C12`, the Potency entry is “inactive”.

For `CCCCCCCCCCCCS`, the “activity, negative = inhibition” value is 5.02% (inactive).

As to `COc1cc(Cc2cnc(N)nc2N)cc(OC)c1OC`, the Potency entry is “inactive”.

Regarding `O=C(O)CCCC[C@@H]1SC[C@@H]2NC(=O)N[C@@H]21`, the Potency entry is “inactive”.

For `CC1=CCC2CC1C2(C)C` (stereo not given), the Potency entry is “inactive”.

With `COCCCOc1ccnc(CS(=O)c2nc3ccccc3[nH]2)c1C` (stereo not given), the Potency result was “inactive”.

`OCCOCCN1CCN(C2=Nc3ccccc3Sc3ccccc32)CC1`: the Potency entry is “inactive”.

On to `O=C1CCC(N2C(=O)c3ccccc3C2=O)C(=O)N1` (stereo not given), for which the Potency result is “inactive”.

For `CC(=O)Nc1ccccc1`, the Potency result was “inactive”.

Consider `CCCCC(CC)COC(=O)C(C#N)=C(c1ccccc1)c1ccccc1` (stereo not given), for which the Potency is 30.6 µM (active).

`N[C@@H](Cc1cc(I)c(Oc2cc(I)c(O)c(I)c2)c(I)c1)C(=O)O`: the Potency entry is “inactive”.

For `CCCCC(CC)COC(=O)CS` (stereo not given), the Potency result is “inactive”.

Regarding `Fc1ccc(Br)cc1`, the Potency entry is “inactive”.

Regarding `CCCC(C)=O`, the Potency entry is “inactive”.

Take `CC(C)(C)[C@@H](O)[C@@H](Cc1ccc(Cl)cc1)n1cncn1`: the “activity, negative = inhibition” value was 13.7% (inactive).

On to `CC1CCC(C(C)C)C(O)C1` (stereo not given), for which the Potency result was “inactive”.

For the compound `C=CCNC(N)=S`, the Potency result was “inactive”.

Take `O=C(O)c1cc(O)c(O)c(O)c1`: the Potency result was “inactive”.
